Source: PubChem BioAssay (NCATS)
“And” between values parts separate entries of the source, which are not always exact repeats. Identical values can stand only once. Results filed as inconclusive are left out. The source made the active and inactive calls. Unless noted, calls follow the shape of the dose curve; as a rule, active = well fitted curve in the direction sought with a large enough effect; inconclusive = small, poorly fitted or top-dose-only effect, or another doubt; inactive = no such curve, though single readings can be large; an effect the other way counts as inactive or inconclusive.

Legend:
[1] = molecular target: Cytochrome P450 2D6 (Homo sapiens) (UniProt P10635); experiment: Cytochrome P450 family 2 subfamily D member 6 (CYP2D6) small molecule antagonists: luciferase biochemical (cell-free) qHTS assay (AID 1645840; active = well fitted curve in the direction sought with a large enough effect in the repeat runs; an effect the other way counts as inactive or inconclusive; also: % is scaled to controls: 0 for no effect and ±100 for the full control effect; nearly all actives have a fitted effect of over 55% in size); conditions: P450-Glo CYP2D6 enzyme, luciferin luminescence, 1 h; series mostly up to 57.4 µM
Sequence of Cytochrome P450 2D6 (Homo sapiens) (P10635 whole entry, looked up): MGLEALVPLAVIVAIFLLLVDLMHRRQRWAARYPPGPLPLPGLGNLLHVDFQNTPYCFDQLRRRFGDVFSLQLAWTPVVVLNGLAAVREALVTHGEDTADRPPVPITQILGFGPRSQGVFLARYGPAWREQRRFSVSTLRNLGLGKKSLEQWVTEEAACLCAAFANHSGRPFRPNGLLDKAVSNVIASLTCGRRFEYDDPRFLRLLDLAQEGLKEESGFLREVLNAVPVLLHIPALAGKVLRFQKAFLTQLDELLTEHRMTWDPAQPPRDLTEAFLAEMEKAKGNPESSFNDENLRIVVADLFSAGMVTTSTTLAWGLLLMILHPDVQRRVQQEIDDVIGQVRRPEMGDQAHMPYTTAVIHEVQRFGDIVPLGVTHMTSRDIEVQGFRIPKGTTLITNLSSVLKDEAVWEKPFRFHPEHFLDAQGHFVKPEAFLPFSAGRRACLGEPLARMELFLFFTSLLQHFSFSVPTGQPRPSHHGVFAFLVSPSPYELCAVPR
Method in brief: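 P450-Glo CYP2D6 system: proluciferin substrate converted by enzyme to luciferin, read by luminescence proportional to activity. Enzyme-substrate mix with compound 10 min at room temperature, then NADPH regeneration 1 h before detection reagent.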

[2] = molecular target: Cytochrome P450 2C9 (Homo sapiens) (UniProt P11712); experiment: Cytochrome P450 family 2 subfamily C member 9 (CYP2C9) small molecule antagonists: luciferase biochemical (cell-free) qHTS assay (AID 1645842; active = well fitted curve in the direction sought with a large enough effect in the repeat runs; an effect the other way counts as inactive or inconclusive; also: nearly all actives have a fitted effect of over 55% in size; also: potency is read from the fitted curve at half-maximal effect; as to activity change, negative = inhibition: % is scaled to controls: 0 for no effect and ±100 for the full control effect); conditions: P450-Glo CYP2C9 enzyme assay, luciferin luminescence; series mostly up to 57.4 µM
Sequence of Cytochrome P450 2C9 (Homo sapiens) (P11712 whole entry, looked up): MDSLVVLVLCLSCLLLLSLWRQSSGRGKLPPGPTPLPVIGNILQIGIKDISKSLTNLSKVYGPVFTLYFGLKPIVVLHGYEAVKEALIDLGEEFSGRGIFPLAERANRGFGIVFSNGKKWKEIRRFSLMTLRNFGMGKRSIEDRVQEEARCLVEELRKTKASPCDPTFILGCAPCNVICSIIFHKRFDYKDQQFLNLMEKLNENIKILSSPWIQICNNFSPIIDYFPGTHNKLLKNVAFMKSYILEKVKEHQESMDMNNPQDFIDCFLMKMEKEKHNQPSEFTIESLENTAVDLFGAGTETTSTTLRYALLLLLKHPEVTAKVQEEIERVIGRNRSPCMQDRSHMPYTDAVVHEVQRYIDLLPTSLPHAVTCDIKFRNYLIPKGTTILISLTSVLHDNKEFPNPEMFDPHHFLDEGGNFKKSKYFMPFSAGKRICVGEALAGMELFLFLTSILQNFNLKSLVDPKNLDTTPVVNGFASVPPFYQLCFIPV
Method in brief: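 P450-Glo CYP2C9 system: proluciferin substrate with enzyme in mix containing 0.4% BSA, 10 min at room temperature, then NADPH regeneration solution added and incubated 1 h at 37C. Detection reagent stopped reaction; luminescence read after 20 min as RLU.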

[3] = Primary qHTS for inhibitors of nuclear receptor binding SET domain protein 2 (NSD2) in an isogenic RCH-ACV NSD2 p.E1099K mutant (9B) (AID 1645876); conditions: RCH-ACV NSD2 E1099K (9B) viability, CellTiter-Glo, 72 h; series mostly up to 44.9 µM; also: nearly all actives have a fitted effect of over 70% in size; also: potency is read from the fitted curve at half-maximal effect
[4] = Primary qHTS for inhibitors of nuclear receptor binding SET domain protein 2 (NSD2) in an RCH-ACV wild type WT cells (2C) (AID 1645877); conditions: RCH-ACV (leukaemia line) NSD2 WT (2C) viability, CellTiter-Glo, 72 h; series mostly up to 44.9 µM; also: nearly all actives have a fitted effect of over 70% in size; also: potency is read from the fitted curve at half-maximal effect
[5] = molecular target: N-terminal Xaa-Pro-Lys N-methyltransferase 1 (Homo sapiens) (UniProt Q9BV86); experiment: Confirmatory qHTS for Inhibitors of N-terminal methyltransferase 1 (NTMT1): MTaseGlo Assay (AID 1645874); conditions: NTMT1 enzyme, MTase-Glo SAH luminescence; series mostly up to 100 µM; also: nearly all actives have a fitted effect of over 65% in size; also: potency is read from the fitted curve at half-maximal effect;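 as to activity change, negative = inhibition: luminescence from SAH made as NTMT1 methylates SPKRIA peptide using SAM; 0% = DMSO control and -100% = no-enzyme control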
Sequence of N-terminal Xaa-Pro-Lys N-methyltransferase 1 (Homo sapiens) (Q9BV86 whole entry, looked up): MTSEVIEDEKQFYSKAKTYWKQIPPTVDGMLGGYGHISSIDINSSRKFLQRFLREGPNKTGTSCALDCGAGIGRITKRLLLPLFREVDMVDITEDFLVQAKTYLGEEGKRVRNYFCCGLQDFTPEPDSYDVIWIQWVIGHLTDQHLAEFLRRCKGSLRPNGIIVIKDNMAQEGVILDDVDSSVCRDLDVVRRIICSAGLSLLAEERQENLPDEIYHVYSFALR
Method in brief: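 Room-temperature NTMT1 reaction, 30 min, with 100 uM SAM and 1 uM SPKRIA substrate; enzyme 125 nM. Read-out: MTase-Glo luminescence, normalized to no-enzyme and DMSO controls.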

[6] = molecular target: Catechol O-methyltransferase (Homo sapiens) (UniProt P21964); experiment: Confirmatory Screen for Target Class Profiling of Small Molecule Inhibitors of Methyltransferases (AID 1745852; calls by dose curve; also: potency is read from the fitted curve at half-maximal effect; as to activity change, negative = inhibition: % is scaled to controls: 0 for no effect and ±100 for the full control effect); conditions: MTase-Glo luminescence, SAH detection, recombinant enzyme; measured here: COMT max response; stronger effect = lower value
Sequence of Catechol O-methyltransferase (Homo sapiens) (P21964 whole entry, looked up): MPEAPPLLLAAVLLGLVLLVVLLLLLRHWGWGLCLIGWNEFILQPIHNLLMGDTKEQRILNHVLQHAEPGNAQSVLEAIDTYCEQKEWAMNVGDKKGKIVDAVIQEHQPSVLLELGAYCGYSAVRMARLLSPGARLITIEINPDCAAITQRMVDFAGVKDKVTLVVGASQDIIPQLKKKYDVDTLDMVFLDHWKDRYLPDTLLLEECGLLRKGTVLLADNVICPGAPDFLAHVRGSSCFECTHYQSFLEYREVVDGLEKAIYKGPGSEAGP

[7] = molecular target: Guanidinoacetate N-methyltransferase (Homo sapiens) (UniProt Q14353); experiment: as above; conditions: MTase-Glo luminescence, SAH detection, recombinant enzyme; activity change, negative = inhibition: at 57.3 µM (top of the series) unless noted

## COC(=O)c1ccc2c(C(=Nc3ccc(N(C)C(=O)CN4CCN(C)CC4)cc3)c3ccccc3)c(O)[nH]c2c1
[1]
  Potency: inactive
[2]
  Potency: inactive
[3]
  Potency: 1.83 µM (active) and 2.63 µM (active)
[4]
  Potency: 2.3 µM (active) and 3.32 µM (active)

## O=C(O)Cn1nnc(-c2cc(N3CCC(Oc4cc(F)ccc4Br)CC3)no2)n1
[1]
  Potency: inactive
[2]
  Potency: 13.5 µM (active)
[3]
  Potency: inactive

## NC(=O)Nc1cc(-c2cccc(F)c2)sc1C(=O)N[C@H]1CCCNC1
[3]
  Potency: 81.7 nM (active) and 74.2 nM (active)
[4]
  Potency: 81.7 nM (active) and 74.2 nM (active)

## Cc1ccc(S(=O)(=O)Nc2cc(Cl)ccc2C(=O)Nc2nc(-c3ccccc3)cs2)cc1
[3]
  Potency: inactive

## CC(C)c1ccccc1Cc1cc(C(=O)Nc2ccc(S(=O)(=O)c3ccccc3C(C)(C)C)cc2)c(O)c(O)c1O
[3]
  Potency: 13.2 µM (active)

## COc1cc2c(Oc3ccc4[nH]c(C)cc4c3F)ncnc2cc1OCCCN1CCCC1
[3]
  Potency: 4.59 µM (active) and 6.61 µM (active)
[4]
  Potency: 7.28 µM (active) and 7.42 µM (active)

## COc1ccc(OC)c(-c2nnc3ccc(-c4ccc(OC)c(O[C@@H]5CCOC5)c4)nn23)c1
[3]
  Potency: 3.72 µM (active)
[4]
  Potency: 2.95 µM (active)

## O=C(c1cncc(Br)c1)N1CCC(N2CCCC2)CC1
[3]
  Potency: inactive

## OCc1ccc(-c2ccc(-c3ccc(CO)s3)o2)s1
[5]
  Potency: inactive
[3]
  Potency: 50.2 nM (active) and 934 nM (active)
[4]
  Potency: 31.7 nM (active) and 1.32 µM (active)

## O=C(NCCS(=O)(=O)c1ccc(C(F)(F)F)cn1)c1ccc(Cl)cc1
[3]
  Potency: inactive
[4]
  Potency: inactive

## CC(O)C1C(=O)N2C(C(=O)O)=C(SC3CNC(C(=O)N(C)C)C3)C(C)C12 (configuration not stated)
[3]
  Potency: inactive

## C[C@@H]1COC(Nc2ccc3ncnc(Nc4ccc(OCc5nccs5)c(Cl)c4)c3c2)=N1
[3]
  Potency: 13.2 µM (active)
[4]
  Potency: 11.8 µM (active)

## CN(C)CCCN=c1c2ccccc2n(C)c2[nH]c(=O)n(C)c(=O)c12
[3]
  Potency: 13.2 µM (active)
[4]
  Potency: 11.8 µM (active)

## COc1cc(-c2nn(C3CCC(N4CCN(C(C)=O)CC4)CC3)c3ncnc(N)c23)ccc1NC(=O)c1cc2ccccc2n1C (configuration not stated)
[2]
  Potency: 3.01 µM (active)
[3]
  Potency: 183 nM (active) and 590 nM (active)

## Cc1c(C)n(Cc2ccc(-c3ccccc3C(=O)O)cc2)c2ccc(C(=O)N[C@@H](C)c3ccc([N+](=O)[O-])cc3)cc12
[2]
  Potency: 15.1 µM (active)
[6]
  activity: -7.34%
[7]
  activity change, negative = inhibition: -10.2%

## CNC(=O)c1ccc(-c2cnc3ncc(Cc4ccc5ncccc5c4)n3n2)cc1F
[2]
  Potency: 2.13 µM (active)
[3]
  Potency: inactive
[4]
  Potency: inactive

## Cc1cc(C(=O)N2CCN(c3cccc(Cl)c3)CC2)n(-c2ccccc2)n1
[3]
  Potency: 2.09 µM (active)

## Fc1cc(-c2cccc3ncc(-c4cnn(C5CCNCC5)c4)nc23)cc(F)c1CN1CCOCC1
[5]
  Potency: 39.8 µM (active)

## CC(C)(C)c1cc(NC(=O)Nc2ccc(-c3cn4c(n3)sc3cc(OCCN5CCOCC5)ccc34)cc2)no1
[3]
  Potency: inactive

## O=c1[nH]c(=O)n(C2CCCO2)cc1F (configuration not stated)
[3]
  Potency: inactive
[4]
  Potency: inactive

## CCCCOc1c(C(=O)c2c(F)cc(C)cc2F)cnc2n[nH]cc12
[1]
  Potency: inactive
[3]
  Potency: 0.817 µM (active)
[4]
  Potency: 578 nM (active) and 235 nM (active)

## Cc1ccc(-c2ncn(-c3ccc(Nc4nccc(-c5cccc(N6CCOCC6)c5)n4)cc3)n2)cn1
[3]
  Potency: 1.05 µM (active)
[4]
  Potency: 0.662 µM (active)

## CNC(=O)CN1CCC(Oc2cc3c(Nc4cccc(Cl)c4F)ncnc3cc2OC)CC1
[2]
  Potency: 9.52 µM (active)
[3]
  Potency: 16.3 µM (active) and 18.6 µM (active)
[4]
  Potency: 18.6 µM (active)
[6]
  activity: -36%
[7]
  Potency: 42.9 µM (active)

## N#Cc1c(O)c2c(-c3ccc(-c4ccccc4O)cc3)csc2[nH]c1=O
[3]
  Potency: inactive
[6]
  activity: 1.41%
[7]
  activity change, negative = inhibition: 0%

## CCCCCN(CCC12CC3CC(CC(C3)C1)C2)C(=O)NCCCc1ccncc1
[4]
  Potency: 16.3 µM (active)

## CC1(C)CCC(c2ccc(Cl)cc2)=C(CN2CCN(c3ccc(C(=O)NS(=O)(=O)c4ccc(N[C@H](CCN5CCOCC5)CSc5ccccc5)c(S(=O)(=O)C(F)(F)F)c4)cc3)CC2)C1
[3]
  Potency: 1.03 µM (active) and 1.18 µM (active)
[4]
  Potency: 365 nM (active) and 742 nM (active)

## Cn1c2cc(S(C)=O)sc2c2cnn(Cc3cccc(N)c3)c(=O)c21 (configuration not stated)
[2]
  Potency: 19 µM (active)

## CC(=O)OCCN1C(=O)c2c(C)nc3ccc(S(=O)(=O)N4CCOCC4)cc3c2C1=O
[3]
  Potency: inactive
[4]
  Potency: inactive

## O=C(O)CCCc1c[nH]c2ccccc12
[3]
  Potency: inactive
[4]
  Potency: inactive

## Cc1ccc(NC(=O)C2(c3ccc4c(c3)OC(F)(F)O4)CC2)nc1-c1cccc(C(=O)O)c1
[1]
  Potency: inactive
[3]
  Potency: inactive
[4]
  Potency: inactive

## CC(=O)Nc1nc(C)c(-c2ccc(Cl)c(S(=O)(=O)NCCO)c2)s1
[3]
  Potency: 1.32 µM (active)
[4]
  Potency: 1.32 µM (active)

## Cc1c(NC(=O)OC[C@@H]2COCCN2)cn2ncnc(Nc3ccc4c(cnn4Cc4cccc(F)c4)c3)c12
[3]
  Potency: 16.6 µM (active)
[4]
  Potency: 14.8 µM (active)

## Cc1cn(-c2cc(NC(=O)c3ccc(C)c(Nc4nccc(-c5cccnc5)n4)c3)cc(C(F)(F)F)c2)cn1
[3]
  Potency: 8.2 µM (active) and 11.8 µM (active)
[4]
  Potency: 5.8 µM (active) and 2.35 µM (active)

## O=C(O)c1ccc2cc(-c3ccc(O)c(C45CC6CC(CC(C6)C4)C5)c3)ccc2c1
[3]
  Potency: 0.934 µM (active)
[4]
  Potency: 0.59 µM (active)

## CCn1nnc2c(N3CCOCC3)nc(-c3ccc(NC(=O)Nc4ccc(C(=O)N5CCN(C)CC5)cc4)cc3)nc21
[3]
  Potency: 18.3 nM (active) and 41.7 nM (active)
[4]
  Potency: 46.1 nM (active) and 59 nM (active)
[6]
  activity: -6.26%
[7]
  activity change, negative = inhibition: 0%

## COc1ccc(CC2c3cc(OC)c(OC)cc3CC[N+]2(C)CCC(=O)OCCCCCOC(=O)CC[N+]2(C)CCc3cc(OC)c(OC)cc3C2Cc2ccc(OC)c(OC)c2)cc1OC (configuration not stated)
[2]
  Potency: inactive
[3]
  Potency: 23.5 µM (active)
[4]
  Potency: 23.5 µM (active)

## CN(C)c1nc(Cc2ccc(NC(=O)c3ccc4ccccc4c3)cc2)nc(Cl)c1CC(=O)O
[1]
  Potency: inactive
[3]
  Potency: inactive
[4]
  Potency: inactive

## CC(C)[C@H](C(=O)Nc1ccc(C(=O)NO)cc1)c1ccccc1
[3]
  Potency: inactive
[4]
  Potency: inactive

## CC(C)C[C@H](NC(=O)CNC(=O)c1cc(Cl)ccc1Cl)B(O)O
[3]
  Potency: 0.148 µM (active)
[4]
  Potency: 0.0934 µM (active)

## O=C(NC1CCNCC1)c1[nH]ncc1NC(=O)c1c(Cl)cccc1Cl
[3]
  Potency: 0.662 µM (active)
[4]
  Potency: 0.59 µM (active)

## COc1cccc(-c2ccc(NC(=O)C3=C(C(=O)O)CCC3)c(F)c2)c1
[2]
  Potency: 21.3 µM (active) and 26.8 µM (active)
[3]
  Potency: 5.78 µM (active) and 2.95 µM (active)
[4]
  Potency: 6.49 µM (active) and 3.72 µM (active)

## O=C(CCCCCCC(=O)Nc1ccc([C@H]2O[C@@H](CSc3nc(-c4ccccc4)c(-c4ccccc4)o3)C[C@@H](c3ccc(CO)cc3)O2)cc1)NO
[3]
  Potency: 2.58 µM (active) and 4.28 µM (active)
[4]
  Potency: 2.58 µM (active) and 4.28 µM (active)
